Test results as given in PubChem BioAssay (Tox21).
Records with an inconclusive call do not appear. The source made the active and inactive calls. Calls follow the shape of the dose curve; as a rule, active = well fitted curve in the direction sought with a large enough effect in the repeat runs; inconclusive = weak or mixed curves; inactive = no such curve, though single readings can be large; an effect the other way counts as inactive or inconclusive.

Tests used:
[1] = A CellTox Green Cytotoxicity Assay to monitor cytotoxicity in HEK293 cells - 32 hour (AID 1224881); also: nearly all actives have a fitted effect of over 40% in size
Method in brief: (§1)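 Read-out: fluorescence of a cell-impermeant cyanine dye staining DNA of dead cells, proportional to cytotoxicity. HEK293, 600 cells/well with reagent, compound (23 nL DMSO) added after 5 h; reads at 0, 8, 16, 24, 32, 40 h.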

[2] = A CellTox Green Cytotoxicity Assay to monitor cytotoxicity in HepG2 cells - 0 hour (AID 1224882); also: nearly all actives have a fitted effect of over 35% in size
Method in brief: (§2)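 HepG2, 600 cells/well premixed w/ CellTox Green; 5 h settle, 37 C/5% CO2; pintool cpd add (DMSO); 37 C, 40 h; fluorescence read at 0, 8, 16, 24, 32, 40 h.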

[3] = A CellTox Green Cytotoxicity Assay to monitor cytotoxicity in HepG2 cells - 32 hour (AID 1224883); also: nearly all actives have a fitted effect of over 50% in size
Method in brief: as §2

[4] = qHTS RealTime-Glo MT Cell Viability Assay in HepG2 cells - 16 hour (AID 1224885); also: nearly all actives have a fitted effect of over 50% in size
Method in brief: (§3)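 Tox21 10K library screened in qHTS format on HepG2 cells carrying RealTime-Glo reagents. Compounds were added after a 5 h preincubation, and the luminescent signal from continuous culture was measured repeatedly during 40 h treatment.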

[5] = qHTS RealTime-Glo MT Cell Viability Assay in HEK293 cells - 8 hour (AID 1224887); also: top concentration of the series differs between compounds; nearly all actives have a fitted effect of over 50% in size
Method in brief: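 Luminescence readout at each listed time point; HEK293, 600 cells/well, RealTime-Glo MT reagent added with cells; compounds pinned (23 nL in DMSO) after 5 h at 37 C; continuous culture at 37 C.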

[6] = A CellTox Green Cytotoxicity Assay to monitor cytotoxicity in HEK293 cells - 16 hour (AID 1224888); also: nearly all actives have a fitted effect of over 35% in size
Method in brief: as §1

[7] = A CellTox Green Cytotoxicity Assay to monitor cytotoxicity in HepG2 cells - 8 hour (AID 1224890); also: nearly all actives have a fitted effect of over 45% in size
Method in brief: as §2

[8] = A CellTox Green Cytotoxicity Assay to monitor cytotoxicity in HEK293 cells - 8 hour (AID 1224884); also: nearly all actives have a fitted effect of over 35% in size
Method in brief: as §1

[9] = qHTS RealTime-Glo MT Cell Viability Assay in HEK293 cells - 24 hour (AID 1224886); also: top concentration of the series differs between compounds; nearly all actives have a fitted effect of over 50% in size
Method in brief: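 Luminescence generated by NanoLuc from substrate produced by living HEK293 cells served as the viability signal. Each value reflects the reading at its stated time point during continuous 40 h compound exposure at 37 C.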

[10] = qHTS RealTime-Glo MT Cell Viability Assay in HepG2 cells - 0 hour (AID 1224889); also: nearly all actives have a fitted effect of over 50% in size
Method in brief: as §3
% is scaled to controls: 0 for no effect and ±100 for the full control effect.

O=C(O)CCSCCC(=O)O
inactive: outcome [1] | Potency [2] | Potency [3] | outcome [4] | Potency [5] | outcome [6] | outcome [7]

C[N+](C)(CCOc1ccccc1)Cc1cccs1
inactive: outcome [1] | Potency [2] | outcome [8] | outcome [4] | Potency [9] | Potency [5] | outcome [6] | Potency [10] | outcome [7]

O=[N+]([O-])c1cncn1CCN1CCOCC1
inactive: outcome [1] | Potency [2] | outcome [8] | outcome [4] | Potency [9] | Potency [5] | outcome [6] | Potency [10] | outcome [7]

[K+]
inactive: outcome [1] | Potency [2] | Potency [3] | outcome [4] | Potency [9] | Potency [5] | outcome [6] | Potency [10] | outcome [7]

O=C1CCCCCCCCCCCCCCO1
inactive: outcome [1] | Potency [2] | Potency [3] | outcome [4] | Potency [9] | Potency [5] | outcome [6] | Potency [10] | outcome [7]

CC(C)C(=O)OC(=O)C(C)C
inactive: outcome [1] | Potency [2] | Potency [3] | outcome [8] | outcome [4] | outcome [6] | outcome [7]

Cc1cc(C)c(N=Nc2c(O)c(S(=O)(=O)O)cc3cc(S(=O)(=O)O)ccc23)cc1C
inactive: cytotoxicity increase [1] 10.2% [at 6.97 µM] | cytotoxicity [2] 2.93% [at 6.97 µM] | cytotoxicity increase [3] -2.71% [at 6.97 µM] | cytotoxicity increase [8] 0% [at 6.97 µM] | activity change, negative = cytotoxic [4] 0.476% [at 6.97 µM] | activity change [6] 15.4% [at 6.97 µM] | activity change, negative = cytotoxicity [10] 4.39% [at 6.97 µM] | cytotoxicity increase [7] 3.92% [at 6.97 µM]

CN1[C@@H]2CC[C@H]1CC(OC(=O)C(O)c1ccccc1)C2 (stereo partly specified)
inactive: outcome [1] | Potency [2] | Potency [3] | outcome [8] | outcome [4] | outcome [6] | Potency [10] | outcome [7]

CN(C)CCCCCCN(C)C
inactive: outcome [1] | Potency [2] | Potency [3] | outcome [4] | Potency [9] | Potency [5] | outcome [6] | Potency [10] | outcome [7]

O=C(O)CNC(=O)c1ccc(CO)o1
inactive: outcome [1] | Potency [2] | outcome [8] | outcome [4] | Potency [9] | Potency [5] | outcome [6] | Potency [10] | outcome [7]

O=[N+]([O-])c1ccc(/C=N\O)o1
inactive: outcome [1] | Potency [2] | Potency [3] | outcome [8] | outcome [4] | outcome [6] | Potency [10] | outcome [7]

CO[Si](C)(OC)c1ccccc1
inactive: outcome [1] | Potency [2] | Potency [3] | outcome [4] | Potency [9] | Potency [5] | outcome [6] | Potency [10] | outcome [7]

O=S(=O)(O)c1cc(O)c(O)c(S(=O)(=O)O)c1
inactive: outcome [1] | Potency [2] | Potency [3] | outcome [8] | outcome [4] | outcome [6] | Potency [10] | outcome [7]

CC(=O)Oc1cccc(C)c1
inactive: outcome [1] | Potency [2] | outcome [8] | outcome [4] | Potency [9] | Potency [5] | outcome [6] | Potency [10] | outcome [7]

COc1cc(C(=O)NCc2ccc(OCCN(C)C)cc2)cc(OC)c1OC
inactive: outcome [1] | Potency [2] | Potency [3] | outcome [4] | Potency [9] | Potency [5] | outcome [6] | Potency [10] | outcome [7]

CCOC(=O)CCC(=O)OCC
inactive: outcome [1] | Potency [2] | outcome [8] | outcome [4] | Potency [9] | Potency [5] | outcome [6] | Potency [10] | outcome [7]

CC(=O)c1ccc2ccccc2c1
inactive: outcome [1] | Potency [2] | outcome [8] | outcome [4] | Potency [9] | Potency [5] | outcome [6] | Potency [10]

CN(C)CCCN(C)CCCN(C)C
inactive: outcome [1] | Potency [2] | outcome [8] | outcome [4] | Potency [9] | Potency [5] | outcome [6] | Potency [10] | outcome [7]

FB(F)F
inactive: outcome [1] | Potency [2] | outcome [8] | outcome [4] | Potency [9] | Potency [5] | outcome [6] | Potency [10] | outcome [7]

CCOC(=O)C1=NOC(c2ccccc2)(c2ccccc2)C1
inactive: outcome [1] | Potency [2] | Potency [3] | outcome [4] | Potency [9] | Potency [5] | outcome [6] | Potency [10] | outcome [7]

CN1C(C)(C)CC(O)CC1(C)C
inactive: outcome [1] | Potency [2] | Potency [3] | outcome [4] | Potency [9] | Potency [5] | outcome [6] | outcome [7]

CN1CC(=O)N/C1=N/C(=O)Nc1cccc(Cl)c1
inactive: outcome [1] | Potency [2] | Potency [3] | outcome [8] | outcome [4] | outcome [6] | Potency [10] | outcome [7]

OCCCCCO
inactive: outcome [1] | Potency [2] | Potency [3] | outcome [4] | Potency [9] | Potency [5] | outcome [6] | Potency [10] | outcome [7]

CC(C)CC(C)(N)C#N (stereo unspecified)
inactive: outcome [1] | Potency [2] | Potency [3] | outcome [4] | Potency [5] | outcome [6] | Potency [10] | outcome [7]

CC[N+](CC)(CC(=O)Nc1c(C)cccc1C)Cc1ccccc1 (tested in a mixture with another compound)
inactive: outcome [1] | Potency [2] | outcome [8] | outcome [4] | Potency [9] | Potency [5] | outcome [6] | Potency [10] | outcome [7]

C[C@@H]1CCC[C@H](C)N1
inactive: outcome [1] | Potency [2] | outcome [8] | outcome [4] | Potency [9] | Potency [5] | outcome [6] | outcome [7]

CC(C)C1CCC(O)CC1 (stereo unspecified)
inactive: outcome [1] | Potency [2] | Potency [3] | outcome [4] | Potency [9] | Potency [5] | outcome [6] | Potency [10] | outcome [7]

CC(COc1ccccc1)NN (stereo unspecified)
inactive: outcome [1] | Potency [2] | outcome [8] | outcome [4] | Potency [9] | Potency [5] | outcome [6] | Potency [10] | outcome [7]

CN(C)C(=O)Oc1ccc[n+](C)c1
inactive: outcome [1] | Potency [2] | outcome [8] | outcome [4] | Potency [9] | Potency [5] | outcome [6] | Potency [10] | outcome [7]

CCCCCCCCN1CCCC1=O
inactive: outcome [1] | Potency [2] | Potency [3] | outcome [4] | Potency [9] | outcome [6] | outcome [7]

CCN(CC#N)c1cccc(C)c1
inactive: outcome [1] | Potency [2] | Potency [3] | outcome [4] | Potency [5] | outcome [6] | Potency [10] | outcome [7]

COC(=O)Nc1ccc(Cl)c(Cl)c1
inactive: outcome [1] | Potency [2] | Potency [3] | outcome [4] | outcome [6] | Potency [10] | outcome [7]

C[N+]1(C)CCCC(OC(=O)C(O)(c2ccccc2)c2ccccc2)C1 (stereo unspecified)
inactive: outcome [1] | Potency [2] | outcome [8] | outcome [4] | Potency [9] | Potency [5] | outcome [6] | outcome [7]

CCC1C(=O)OCC1Cc1cncn1C (stereo unspecified)
inactive: Potency [2] | Potency [3] | outcome [8] | outcome [4] | Potency [9] | Potency [5] | outcome [6] | Potency [10] | outcome [7]

O=S(=O)(O)c1cccc(S(=O)(=O)O)c1
inactive: outcome [1] | Potency [2] | outcome [4] | Potency [9] | Potency [5] | outcome [6] | Potency [10] | outcome [7]

Cc1nc(C2CCCCC2)c(-c2ccc(S(N)(=O)=O)c(F)c2)o1
inactive: outcome [1] | Potency [3] | outcome [8] | outcome [6] | Potency [10] | outcome [7]

CN1CCN(c2cc3c(nn2)Oc2ccccc2N3C)CC1
inactive: cytotoxicity increase [1] -14.8% [at 15.8 µM] | cytotoxicity [2] 0.041% [at 15.8 µM] | cytotoxicity increase [8] -6.06% [at 15.8 µM] | activity change, negative = cytotoxic [4] -5.35% [at 15.8 µM] | activity change, negative = cytotoxicity [9] -1.39% [at 15.8 µM] | activity change, negative = cytotoxicity [5] 0.282% [at 15.8 µM] | activity change [6] -9.75% [at 15.8 µM] | cytotoxicity increase [7] 1.91% [at 15.8 µM]

[O-][n+]1cccc(CO)c1
inactive: outcome [1] | Potency [2] | outcome [8] | outcome [4] | Potency [9] | outcome [6] | outcome [7]

O=C(O)CCCC[P+](c1ccccc1)(c1ccccc1)c1ccccc1
inactive: outcome [1] | Potency [2] | outcome [4] | outcome [6] | Potency [10] | outcome [7]

O=C(CO)[C@@H](O)[C@H](O)[C@@H](O)CO
inactive: outcome [1] | outcome [8] | outcome [4] | Potency [9] | outcome [6]

CC(C#N)(CCC(=O)O)N=NC(C)(C#N)CCC(=O)O (stereo unspecified)
inactive: Potency [2] | Potency [3] | outcome [8] | outcome [4] | Potency [9] | Potency [5] | outcome [6] | Potency [10] | outcome [7]

Cc1c(N)c(=O)n(-c2ccccc2)n1C
inactive: outcome [1] | Potency [2] | outcome [8] | outcome [4] | Potency [9] | Potency [5] | outcome [6] | outcome [7]

C[N+]1(CC2COC(c3ccccc3)(c3ccccc3)O2)CCCCC1 (stereo unspecified)
inactive: cytotoxicity increase [1] -8.36% [at 15.8 µM] | cytotoxicity [2] -9.88% [at 15.8 µM] | activity change, negative = cytotoxic [4] -0.0866% [at 15.8 µM] | activity change, negative = cytotoxicity [9] -2.13% [at 15.8 µM] | activity change, negative = cytotoxicity [5] 0.757% [at 15.8 µM] | activity change [6] -8.9% [at 15.8 µM] | activity change, negative = cytotoxicity [10] -6.4% [at 15.8 µM] | cytotoxicity increase [7] 0.368% [at 15.8 µM]

CCN[C@H]1C[C@H](C)S(=O)(=O)c2sc(S(N)(=O)=O)cc21
inactive: Potency [2] | Potency [3] | outcome [8] | outcome [4] | Potency [9] | Potency [5] | outcome [6] | Potency [10] | outcome [7]

CCOc1c(N2CCOCC2)cnn(C)c1=O
inactive: outcome [1] | Potency [2] | outcome [4] | Potency [9] | Potency [5] | outcome [6] | Potency [10] | outcome [7]

CCNS(=O)(=O)c1ccc(C)cc1
inactive: Potency [2] | Potency [3] | outcome [8] | outcome [4] | Potency [9] | Potency [5] | outcome [6] | Potency [10] | outcome [7]

CC(=O)O[C@@]12CO[C@@H]1C[C@H](O)[C@@]1(C)C(=O)[C@H](O)C3=C(C)[C@@H](OC(=O)[C@H](O)[C@@H](NC(=O)OC(C)(C)C)c4ccccc4)C[C@@](O)([C@@H](OC(=O)c4ccccc4)[C@H]21)C3(C)C
inactive: outcome [1] | Potency [2] | outcome [8] | outcome [4] | Potency [5] | outcome [6] | Potency [10] | outcome [7]
